Screens (PubChem BioAssay)
This is a sample that favours compounds with a hit; in the whole collection about 8.9% have one here.
KB-3-1 tox = qHTS assay for MDR1-selective chemotherapeutics: Primary screen using the parental adenocarcinoma cell KB-3-1; KB-3-1 viability, CellTiter-Glo ATP luminescence, 72 h; 400,000 compounds, 1.4% hits; Potency, µM (doses to about 46.1 µM), usual class: cytotoxic; AID 1347075, 2019; also: nearly all actives have a fitted effect of over 60% in size
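Here the drug-naive KB-3-1 line serves as comparator for MDR sub-line selectivity; cells received compound titrations, 72 h at 37 °C, then CellTiter-Glo readout.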
DRD3 agonist = qHTS of D3 Dopamine Receptor Agonist: qHTS; 410,000 compounds, 0.58% hits; D(3) dopamine receptor (Homo sapiens), P35462; max activation, %; D3R DiscoveRx beta-arrestin cells, luminescence, 90 min; AID 652048, 2013; in the data active = max activation above about 30%
Target sequence (P35462 whole entry, looked up): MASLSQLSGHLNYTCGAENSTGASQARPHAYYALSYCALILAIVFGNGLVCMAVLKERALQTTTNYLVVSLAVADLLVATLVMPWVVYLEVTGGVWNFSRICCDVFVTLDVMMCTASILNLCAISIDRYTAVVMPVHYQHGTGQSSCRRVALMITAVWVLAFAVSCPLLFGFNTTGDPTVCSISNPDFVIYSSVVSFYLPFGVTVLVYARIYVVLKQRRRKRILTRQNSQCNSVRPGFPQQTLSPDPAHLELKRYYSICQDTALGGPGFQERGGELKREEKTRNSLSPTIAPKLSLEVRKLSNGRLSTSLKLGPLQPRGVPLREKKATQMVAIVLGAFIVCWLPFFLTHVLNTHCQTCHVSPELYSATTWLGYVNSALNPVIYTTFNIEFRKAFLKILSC
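Agonist mode: compounds and dopamine controls were applied to plated cells for 90 min at 37 degrees C after an overnight attachment at 1500 cells/well. Luminescent read-out followed 30 - 60 minutes at room temperature with DiscoveRx detection reagent.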
D3 antag = qHTS of D3 Dopamine Receptor Antagonist: qHTS; D(3) dopamine receptor (Homo sapiens), P35462; D3R cells, DiscoveRx beta-arrestin luminescence, antagonist mode; active compounds read low; max response, negative = inhibition, %; 360,000 compounds, 2.5% hits; in the data active = max response below about -50%; inconclusive = no clear call, values can overlap the other calls
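Cells expressing the human receptor were seeded at 1500 cells/well, incubated overnight at 37 degrees C in 5% CO2, then exposed to library compounds with dopamine controls for 90 minutes at 37 degrees C before luminescent detection.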
SW480 rerep = A quantitative high throughput screen for small molecules that induce DNA re-replication in SW480 colon adenocarcinoma cells; 340,000 compounds, 1.8% hits; SW480 DNA re-replication, Hoechst DNA content imaging, 48 h; AID 624297, 2012; Potency, µM (titrated, usually from 46.1 µM), actives largely listed as activators; also: nearly all actives have a fitted effect of over 55% in size
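DNA re-replication was detected as more nuclei of elevated Hoechst intensity after 48 hr exposure to compound (23 nL pinned per well of 250 cells).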
KB-V1 cytotox = qHTS assay for MDR1-selective chemotherapeutics: Primary screen using the drug-selected MDR subline cells KB-V1; KB-V1 MDR cells viability, CellTiter-Glo, 72 h; AID 1347076, 2019; 400,000 compounds, 3.4% hits; Potency, µM (titrated, usually from 46.1 µM), hits mostly cytotoxic; also: nearly all actives have a fitted effect of over 60% in size
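Cytotoxicity toward P-gp-expressing KB-V1 cells was determined as loss of CellTiter-Glo luminescence after 72 h at 37 degrees C. Compounds were tested in quantitative HTS format across a concentration range, with curves fitted to normalized data.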
MCF10A rereplic = A quantitative high throughput screen for small molecules that induce DNA re-replication in MCF 10a normal breast cells; MCF 10A DNA re-replication, Hoechst nuclear intensity, 48 h; Potency, µM (doses to about 46.1 µM), most hits filed as activators; 350,000 compounds, 2.9% hits; AID 624296, 2012; also: nearly all actives have a fitted effect of over 50% in size
Numbers stand for hits; – = inactive; ? = inconclusive; · = no result given; [ ] = dose if it differs, or a comment. Unless noted, calls follow the shape of the dose curve; as a rule, active = well fitted curve in the direction sought with a large enough effect; inconclusive = small, poorly fitted or top-dose-only effect, or another doubt; inactive = no such curve, though single readings can be large; an effect the other way counts as inactive or inconclusive.

SMILES	KB-3-1 tox	DRD3 agonist	D3 antag	SW480 rerep	KB-V1 cytotox	MCF10A rereplic
COc1ccc2c(c1)NC(c1ccc(Cl)cc1)=NC(c1cccs1)=N2	–	–	·	·	–	·
Oc1ccc(N=Nc2ccccc2C(F)(F)F)c2cccnc12	–	–	-124.5	?	–	–
CCCCCCCCCCCCCCCCCCNc1ccn(C2OC(COP(=O)(O)OCC3OC(n4cc(F)c(=O)[nH]c4=O)CC3O)C(O)C2O)c(=O)n1 (stereo unspecified)	?	–	?	21µM	–	10µM
OC(C1=C/C(=C\c2ccncc2)c2ccccc21)c1ccncc1 (stereo unspecified)	?	·	·	·	16.4µM	·
CCc1ccc(-c2csc(NC(=O)C3CCCO3)c2C(=O)OC(C)C)cc1 (stereo unspecified)	–	–	–	?	–	26µM
COc1cccc(C(C(=O)Nc2ccc(F)cc2)N(C(=O)Cn2nnc3ccccc32)C2CC2)c1 (stereo unspecified)	–	–	–	?	?	–
O=C(Cc1ccc(-n2cccc2)cc1)NCc1ccccc1Cl	?	–	–	18.4µM	–	4.11µM
O=C(OC[C@@H](O)CO)c1ccccc1Nc1ccnc2cc(Cl)ccc12	·	·	·	–	·	–
O=[N+]([O-])c1ccc(N2CCN(S(=O)(=O)c3ccccc3)CC2)c2cccnc12	–	–	?	–	8.2µM	–[9.22 µM]
O=C(C1CC1)N1CCN=C1SCc1ccccc1Cl	–	–	-60	–	–	?
CC(C)OC(=O)c1cc(NC(=S)Nc2ccc([N+](=O)[O-])cc2)cc(C(=O)OC(C)C)c1	?	–	-63	?	?	?
O=C(C1=C[C@@H](c2coc3ccccc3c2=O)C[C@@H](OCc2ccc(CO)cc2)O1)N1CCN(Cc2ccc3c(c2)OCO3)CC1	–	–	–	–	–	–
O=C(Nc1sc2c(c1C(=O)NCc1cccnc1)CCCC2)c1ccco1	–	–	–	–	23µM	?
Cc1n[nH]c(C)c1S(=O)(=O)N1CCCC(C(=O)Nc2ccc(Cl)cc2)C1 (stereo unspecified)	?	–	·	·	?	·
Cc1cc2nc(C)n(CCCNC(=O)Nc3cccc4ccccc34)c2cc1C	?	–	–	–	16µM	?
Cc1ccc(OCCCCn2ccnc2)c(Cl)c1	–	–	–	–	21µM	–
O=C(CCCN1Cc2ccccc2C1)c1ccc(F)cc1	–	–	-151	–	–	–
O=C(C1CCN(S(=O)(=O)c2cccnc2)CC1)N1CCN(c2ccccc2Cl)CC1	–	–	–	–	?	–
CCOC(=O)c1[nH]c(C)c(C(=O)Nc2ccc(C)c(F)c2)c1C	?	–	–	12µM	2.9µM	12µM
Cc1cccn2c(=O)c3cc(S(=O)(=O)c4ccc(Br)cc4)c(=N)n(C4CCCC4)c3nc12	–	–	–	–	–	–
COc1cccc(OCc2nc3ccccc3n2CCOc2ccc(C)cc2)c1	–	–	·	·	–	·
O=C(NC1CCN(Cc2cccc([N+](=O)[O-])c2)CC1)c1ccccc1	–	–	–	–	–	–
COc1ccc(C)cc1NC(=O)C1C2C=CC(C2)C1C(=O)O (stereo unspecified)	–	–	–	–	–	–
COc1ccc(OC)c(CCNC(=O)CS(=O)(=O)Cc2nc(-c3cccc(Cl)c3)oc2C)c1	?	–	·	·	–	·
c1ccc(Nc2ncnc3c2oc2ccccc23)cc1	–	–	–	–	–	–
COc1ccccc1CNC(=O)COc1cc(=O)n(C)c2ccccc12	–	–	·	·	–	·
CCOc1ccc(CNC(=O)C2CCCN(c3nn4cc(-c5ccc(OC)cc5)nc4s3)C2)cc1 (stereo unspecified)	–	–	·	·	–	·
O=C(Nc1cccnc1)c1cccc(S(=O)(=O)N2CCc3ccccc32)c1	?	–	–	–	10µM	–
COc1ccccc1NC(=O)c1oc2ccccc2c1NC(=O)c1cccc(OC)c1OC	11.6µM	–	·	·	?	·
